Data reported in PubChem BioAssay (Tox21).
Inconclusive results are not listed. The source made the active and inactive calls. Unless noted, calls come from the whole dose curve; as a rule, active = well fitted curve in the direction sought with a large enough effect in the repeat runs; inconclusive = weak or mixed curves; inactive = no such curve, though single readings can be large; an effect the other way counts as inactive or inconclusive.

Assays:
[1] = qHTS assay to identify small molecule antagonists of the estrogen related receptor (ERR) signaling pathway from Tox21 library - cell viability counter screen (AID 1224834); note: nearly all actives have a fitted effect of over 30% in size
Method in brief: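 ERR reporter cells, 2,000 per well, rested 6 h, then exposed to compound in DMSO for 17.5 hours at 37 C. Viability read as fluorescence after 30 min with CellTiter-Fluor.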

[2] = biological target: Luciferin 4-monooxygenase (Photinus pyralis) (UniProt P08659); assay: qHTS assay to identify small molecule inhibitors of firefly luciferase (AID 1224835); note: nearly all actives have a fitted effect of over 25% in size; note: potency is the fitted concentration of half-maximal effect; for activity change, negative = inhibition: series mostly up to about 120 µM
Method in brief: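 Quantitative HTS format; KM concentrations of both substrates. Purified P. pyralis FLuc activity quantified from luminescence images.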

[3] = qHTS assay to identify small molecule agonists of the constitutive androstane receptor (CAR) signaling pathway - cell viability counter screen (AID 1224836); note: series mostly up to about 92 µM; nearly all actives have a fitted effect of over 45% in size
Method in brief: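 Compound titrations (15 concentrations) went onto HepG2-CYP2B6-hCAR cells 4 h after seeding, alongside PK11195 at a final 0.75 uM; a 23 h, 37 C/5% CO2 incubation preceded CellTiter-Fluor viability measurement.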

[4] = qHTS assay to identify small molecule antagonists of the constitutive androstane receptor (CAR) signaling pathway - cell viability counter screen (AID 1224837); note: series mostly up to about 92 µM; nearly all actives have a fitted effect of over 45% in size
Method in brief: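 HepG2 cells stably carrying hCAR and CYP2B6-2.2kb reporter, stimulated with 50 nM CITCO and compounds at 15 concentrations for 23 h at 37 C. Viability measured by CellTiter-Fluor fluorescence.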

[5] = biological target: Nuclear receptor subfamily 1 group I member 3 (Homo sapiens) (UniProt Q14994); assay: qHTS assay to identify small molecule antagonists of the constitutive androstane receptor (CAR) signaling pathway (AID 1224838); note: nearly all actives have a fitted effect of over 40% in size
Method in brief: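 HepG2 cells stably carrying hCAR and a CYP2B6-2.2kb luciferase reporter, seeded 4 hrs before compound (15 concentrations). Stimulated with 50 nM CITCO for 24 hr at 37 C. ONE-Glo luminescence read after 30 min at room temperature.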

[6] = biological target: Nuclear receptor subfamily 1 group I member 3 (Homo sapiens) (UniProt Q14994); assay: qHTS assay to identify small molecule agonists of the constitutive androstane receptor (CAR) signaling pathway (AID 1224839); note: series mostly up to about 92 µM; nearly all actives have a fitted effect of over 15% in size
Method in brief: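 In this screen, CAR-driven CYP2B6 promoter activity is measured by luminescence in HepG2-CYP2B6-hCAR cells after 24 h with test compounds and 0.75 uM PK11195 (final concentration).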

[7] = qHTS assay to identify small molecule antagonists of the estrogen related receptor signaling pathway with the pleiotropic PPARgamma coactivator (PGC) from Tox21 10K library - cell viability counter screen (AID 1224840; active = well fitted cell-killing curve with a large enough effect in the repeat runs, not every such curve was filed as active; note: nearly all actives have a fitted effect of over 40% in size)
Method in brief: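 PGC/ERR cells (2,000/well) plated 6 h, then compound-treated for 17.5 h at 37 C. Viability measured by CellTiter-Fluor fluorescence after 30 min at 37 C, multiplexed with the pathway assay.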

[8] = biological target: Thyrotropin receptor (Homo sapiens) (UniProt P16473); assay: qHTS assay to identify small molecule agonists of the thyroid stimulating hormone receptor (TSHR) signaling pathway (AID 1224843; calls by dose curve; note: nearly all actives have a fitted effect of over 45% in size)
Method in brief: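 TSHR-expressing HEK293 cells (800 per well) were exposed to compounds for 30 min at room temperature. cAMP was then detected by HTRF competition with cAMP-d2 and anti-cAMP cryptate, read after 1 h at room temperature. Fifteen concentrations, triplicate.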

[9] = qHTS assay to identify small molecule agonists of the hypoxia (HIF-1) signaling pathway - cell viability counter screen (AID 1224844; calls by dose curve; note: nearly all actives have a fitted effect of over 50% in size)
Method in brief: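 HRE-bla ME-180 cells, 2,000/well in 0.5% dialyzed FBS medium, treated 17 h at 37C with compounds. Viability read in the same wells as the bla reporter, by CellTiter-Glo luminescence after 30 min at room temperature.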

[10] = qHTS assay to identify small molecule agonists of the hypoxia (HIF-1) signaling pathway (AID 1224846; active = well fitted activation curve with a large enough effect in the signal ratio in the repeat runs, not every such curve was filed as active; the % refers to the signal ratio)
Method in brief: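 HRE-bla ME-180 beta-lactamase reporter cells in medium with 0.5% dialyzed FBS, pre-incubated 5 h then exposed to compounds 17 h at 37C, 5% CO2; reporter induction read with CCF4-AM FRET substrate.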

[11] = qHTS assay to identify small molecule agonists of H2AX - cell viability counter screen (AID 1224847; calls by dose curve; note: top concentration of the series differs between compounds; nearly all actives have a fitted effect of over 30% in size)
Method in brief: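 Read-out: CellTiter-Glo luminescence, 30 min RT. Cells: wild-type CHO-K1, 1000/well, 10% FBS, plated overnight at 37C. Treatment: 15 concentrations, 3 hr, 37C, 0.76% DMSO.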

[12] = qHTS RealTime-Glo MT Cell Viability Assay in HepG2 cells - 24 hour (AID 1224867); note: nearly all actives have a fitted effect of over 50% in size
Method in brief: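 Viability was tracked continuously by NanoLuc luminescence from prosubstrate reduced by living HepG2 cells, at successive time points over 40 h of compound exposure. Cells with reagent were preincubated 5 h at 37 °C before compound addition.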

[13] = qHTS RealTime-Glo MT Cell Viability Assay in HEK293 cells - 32 hour (AID 1224868); note: top concentration of the series differs between compounds; nearly all actives have a fitted effect of over 50% in size
Method in brief: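 Viability tracked continuously by luminescence as live cells reduce a prosubstrate for NanoLuc; HEK293 cells preincubated 5 h, compound-treated at 37 C, and read at 0, 8, 16, 24, 32 and 40 h.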

[14] = A CellTox Green Cytotoxicity Assay to monitor cytotoxicity in HEK293 cells - 0 hour (AID 1224869); note: nearly all actives have a fitted effect of over 50% in size
Method in brief: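 HEK293 cells, 600/well, were preincubated 5 hours and then exposed to compounds at 37 C for up to 40 hours. A cell-impermeant cyanine dye staining dead-cell DNA was read by fluorescence at 0, 8, 16, 24, 32 and 40 h time points.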

[15] = qHTS assay to identify small molecule agonists of H2AX (AID 1224845; active = well fitted activation curve with a large enough effect in the signal ratio in the repeat runs, not every such curve was filed as active; the % refers to the signal ratio)
Method in brief: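 Wild-type CHO-K1 cells plated overnight, then exposed 3 hr at 37C to compounds at 15 concentrations (0.76% DMSO). Lysed, then HTRF anti-pH2AX(S139)-cryptate/anti-H2AX-d2 detection after 24 hr at room temperature; emissions 665 and 620 nm.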
% is set by controls: 0 for no effect and ±100 for the full control effect.

Chain of Nuclear receptor subfamily 1 group I member 3 (Homo sapiens) (Q14994 whole entry, looked up): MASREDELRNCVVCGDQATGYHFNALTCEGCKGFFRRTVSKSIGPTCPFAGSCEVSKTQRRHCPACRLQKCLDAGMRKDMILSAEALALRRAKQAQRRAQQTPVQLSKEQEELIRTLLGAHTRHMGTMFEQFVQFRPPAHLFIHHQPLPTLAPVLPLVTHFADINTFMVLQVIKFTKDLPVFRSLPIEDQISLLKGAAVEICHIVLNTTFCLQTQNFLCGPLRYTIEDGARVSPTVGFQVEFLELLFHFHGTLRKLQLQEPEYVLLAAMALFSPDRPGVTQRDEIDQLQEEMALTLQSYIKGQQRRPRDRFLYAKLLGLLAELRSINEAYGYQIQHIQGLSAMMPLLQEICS
Chain of Luciferin 4-monooxygenase (Photinus pyralis) (P08659 whole entry, looked up): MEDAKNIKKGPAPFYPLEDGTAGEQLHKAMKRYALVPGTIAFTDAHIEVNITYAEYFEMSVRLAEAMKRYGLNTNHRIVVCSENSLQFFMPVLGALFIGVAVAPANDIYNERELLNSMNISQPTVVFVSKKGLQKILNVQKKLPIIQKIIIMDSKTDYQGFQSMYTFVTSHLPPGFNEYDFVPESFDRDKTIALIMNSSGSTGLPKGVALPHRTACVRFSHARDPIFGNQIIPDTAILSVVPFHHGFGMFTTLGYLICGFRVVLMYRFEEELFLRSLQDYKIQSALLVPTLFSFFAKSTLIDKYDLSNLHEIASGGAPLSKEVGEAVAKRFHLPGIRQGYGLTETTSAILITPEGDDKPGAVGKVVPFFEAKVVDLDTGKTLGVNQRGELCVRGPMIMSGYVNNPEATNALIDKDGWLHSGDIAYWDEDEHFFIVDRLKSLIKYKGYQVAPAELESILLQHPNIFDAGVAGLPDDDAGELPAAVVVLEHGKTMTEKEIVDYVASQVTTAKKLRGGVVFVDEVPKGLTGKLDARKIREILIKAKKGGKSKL
Chain of Thyrotropin receptor (Homo sapiens) (P16473 whole entry, looked up): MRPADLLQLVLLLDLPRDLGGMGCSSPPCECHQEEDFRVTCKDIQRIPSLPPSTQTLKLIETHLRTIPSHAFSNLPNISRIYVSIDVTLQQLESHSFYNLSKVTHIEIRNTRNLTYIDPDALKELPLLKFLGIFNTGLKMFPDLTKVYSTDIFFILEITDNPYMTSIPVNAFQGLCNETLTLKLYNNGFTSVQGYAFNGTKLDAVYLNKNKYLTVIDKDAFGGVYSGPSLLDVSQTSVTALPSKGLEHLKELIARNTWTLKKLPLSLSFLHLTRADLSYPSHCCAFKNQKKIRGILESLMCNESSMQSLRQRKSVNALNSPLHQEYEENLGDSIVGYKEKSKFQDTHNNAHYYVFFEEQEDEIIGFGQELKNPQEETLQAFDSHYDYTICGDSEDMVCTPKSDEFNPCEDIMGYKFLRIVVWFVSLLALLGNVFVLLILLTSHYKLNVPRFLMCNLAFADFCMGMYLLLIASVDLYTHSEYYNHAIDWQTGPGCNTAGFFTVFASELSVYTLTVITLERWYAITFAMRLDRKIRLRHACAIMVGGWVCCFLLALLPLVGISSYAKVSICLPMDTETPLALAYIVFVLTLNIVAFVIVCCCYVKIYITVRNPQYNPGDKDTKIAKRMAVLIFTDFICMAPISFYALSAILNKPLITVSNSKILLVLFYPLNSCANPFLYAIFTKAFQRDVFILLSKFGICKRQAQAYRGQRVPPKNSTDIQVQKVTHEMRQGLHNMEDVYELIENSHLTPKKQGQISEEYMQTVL

Oc1cccc2[nH]ccc12
inactive: Potency [1] | Potency [2] | Potency [3] | Potency [4] | Potency [5] | Potency [6] | Potency [7] | Potency [8] | Potency [9] | outcome [10] | Potency [11] | Potency [12] | Potency [13] | Potency [14]

CC(C)c1ccc(C(=O)N=C(N)N)cc1S(C)(=O)=O
inactive: Potency [1] | Potency [2] | Potency [3] | Potency [4] | Potency [5] | Potency [6] | Potency [7] | Potency [8] | Potency [9] | Potency [15] | Potency [11] | Potency [12] | Potency [13] | Potency [14]

CCCCCCCCCCCCCOC(=O)CCSCCC(=O)OCCCCCCCCCCCCC
inactive: viability change, negative = cytotoxic [1] -0.449% [at 19 µM] | activity change, negative = inhibition [2] -2.08% [at 23.6 µM] | viability change, negative = cytotoxic [3] -3.39% [at 19 µM] | activity change, negative = cytotoxicity [4] -3.13% [at 19 µM] | activity, negative = inhibition [5] 5.4% [at 19 µM] | activation [6] -0.548% [at 19 µM] | viability change, negative = cytotoxic [7] 0.0068% [at 19 µM] | activation [8] -1.63% [at 19 µM] | activity change, negative = cytotoxicity [9] 4.03% [at 15.8 µM] | activation (H2AX phosphorylation) [15] 0.898% [at 31.6 µM] | activation [10] 0.146% [at 15.8 µM] | activity change, negative = cytotoxicity [11] -1.78% [at 31.6 µM] | activity change, negative = cytotoxicity [12] -1.37% [at 15.8 µM] | activity change, negative = cytotoxic [13] -0.356% [at 15.8 µM] | cytotoxicity [14] 6.82% [at 15.8 µM]

O=C(O)CCC(=O)c1ccc(-c2ccccc2)cc1
active: Potency [2] 6.92 µM
inactive: Potency [1] | Potency [3] | Potency [4] | Potency [5] | Potency [6] | Potency [7] | Potency [8] | Potency [9] | Potency [15] | outcome [10] | Potency [11] | Potency [12] | Potency [13] | Potency [14]

Cc1ccccc1S(N)(=O)=O
inactive: Potency [1] | Potency [2] | Potency [3] | Potency [4] | Potency [5] | Potency [6] | Potency [7] | Potency [8] | Potency [9] | Potency [15] | outcome [10] | Potency [11] | Potency [12] | Potency [13] | Potency [14]

O=C(O)CO
inactive: Potency [1] | Potency [2] | Potency [3] | Potency [4] | Potency [5] | Potency [6] | Potency [7] | Potency [8] | Potency [9] | Potency [15] | outcome [10] | Potency [11] | Potency [12] | Potency [13] | Potency [14]

C/C(C=O)=C\c1ccccc1
inactive: Potency [1] | Potency [2] | Potency [3] | Potency [4] | Potency [5] | Potency [6] | Potency [7] | Potency [8] | Potency [9] | Potency [15] | outcome [10] | Potency [11] | Potency [12] | Potency [13] | Potency [14]
